Assay results reported in PubChem BioAssay (NCATS).
Several values for one entry are separate records, joined by “and”; a condition that tells them apart may be missing. Identical values can stand only once. Inconclusive results are not listed. A structure can be active in one record and inactive in another. Activity calls are given as the source filed them. Unless noted, the call rests on the fitted dose curve.

Experiments:
[1] = Primary qHTS for Huh7 cytotoxicity: counterscreen for inhibitors of MERS-S pseudotyped particle cell entry (AID 1479147); conditions: outcome: dose series up to 57.1 µM unless noted
[2] = Primary qHTS for Vero E6 cytotoxicity: counterscreen for inhibitors of SARS-S pseudo-typed particle cell entry (AID 1479150); conditions: outcome: dose series up to 57.1 µM unless noted
[3] = Confirmatory qHTS for VERO E6 Cytotoxicity Assay: Counterscreen for SARS-CoV-2 CPE Assay (AID 1508605); further: on the % scale 0 is the no-effect control and ±100 the full control effect; nearly all actives have a fitted effect of over 60% in size
[4] = Confirmatory qHTS for activators (rescue) of SARS-CoV-2 Cytopathic Effect (CPE) (AID 1508606); further: potency means the concentration at half of the fitted maximal effect; nearly all actives have a fitted effect of over 70% in size
[5] = Cytotoxicity counterscreen for inhibitors of SARS-CoV-2 cell entry (AID 1645845); conditions: outcome: dose series up to 57.1 µM unless noted; further: nearly all actives have a fitted effect of over 50% in size
Outline: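 Counterscreen run in the same HEK293-ACE2 line as the pseudotyped-particle entry assay, without particles. Viability after 48 h at 37 C was read as ATP luminescence, scaled between cell-containing and cell-free wells.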

[6] = qHTS Assay for Identifying Gametocytocidal Compounds (AID 743244; active means well fitted curve in the direction sought with a large enough effect; an effect the other way counts as inactive or inconclusive; further: potency means the concentration at half of the fitted maximal effect); conditions: P. falciparum 3D7 stage III-V gametocytes, alamarBlue, 72 h
Outline: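 In this qHTS viability screen, late-stage 3D7 gametocytes are incubated with compound for 72 h, then with alamarBlue for 24 h; reduced resorufin fluorescence marks killing.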

[7] = Primary qHTS for inhibitors of MERS-S pseudo-typed particle cell entry (AID 1479149); conditions: outcome: dose series up to 57.1 µM unless noted; further: nearly all actives have a fitted effect of over 60% in size
[8] = molecular target: Glutathione peroxidase 1 (Homo sapiens) (UniProt P07203); assay: Primary qHTS Assay for Inhibitors of Recombinant Selenoprotein Glutathione Peroxidase 1 (GPX1) (AID 1845191; active means well fitted curve in the direction sought with a large enough effect; an effect the other way counts as inactive or inconclusive; further: on the % scale 0 is the no-effect control and ±100 the full control effect; nearly all actives have a fitted effect of over 65% in size)
Outline: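 GR-coupled readout: NADPH consumption tracked by fluorescence, ex 340/em 450 nm, at t=0 and after 15 min at RT. Final mix 10 nM GPX1, 1 mM GSH, 0.5 mM CHP, 0.5 mM NADPH, 100 nM GR, 0.01% BSA, following 30 min enzyme–compound preincubation.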

[9] = molecular target: Alpha-galactosidase (Coffea arabica) (UniProt Q42656); assay: Counterscreen for Glucocerebrosidase Inhibitors: qHTS Assay for Coffee Bean alpha-Galactosidase at pH 4.5 (AID 957; active means well fitted curve in the direction sought with a large enough effect; an effect the other way counts as inactive or inconclusive;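 further: plate controls were enzyme alone for no effect and no enzyme for full effect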)
Outline: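 Enzyme is added first (2 nM final), then compounds titrated from 0.7 nM to 77 uM, then 80 uM 4-methylumbelliferyl alpha-D-galactopyranoside; after 20 min at room temperature a pH 10 NaOH/glycine stop precedes fluorescence reading at 365/440 nm.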

[10] = Validation screen for inhibitors of Lassa infection (AID 463096); further: on the % scale 0 is the no-effect control and ±100 the full control effect
[11] = molecular target: Androgen receptor (Homo sapiens) (UniProt P10275); assay: qHTS assay for small molecule agonists of androgen receptor signaling (AID 588515; active means well fitted curve in the direction sought with a large enough effect in the signal ratio, with a control signal flat; the % refers to the signal ratio; further: on the % scale 0 is the no-effect control and ±100 the full control effect); conditions: AR-UAS-bla HEK293, beta-lactamase ratio, agonist 16 h; stronger effect = higher value
Outline: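 Stimulation of an AR-responsive β-lactamase reporter in GripTite HEK293 cells was measured after 16 h compound exposure at 37 °C, via CCF4 fluorescence after 2 h RT. EC50 from Hill fits, normalized to R1881 at 30 nM.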

[12] = molecular target: Androgen receptor (Homo sapiens) (UniProt P10275); assay: qHTS assay for small molecule antagonists of androgen receptor signaling (AID 588516; active means well fitted curve in the direction sought with a large enough effect in the signal ratio, with a control signal flat, not every such curve was filed as active; the % refers to the signal ratio; further: potency means the concentration at half of the fitted maximal effect)
Outline: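 Compounds tested in titration against 10 nM R1881 in AR-responsive bla reporter HEK 293 cells; CCF4 fluorescence (460/530 nm) after 16 h exposure gave IC50 and efficacy.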

[13] = molecular target: Bile acid receptor (Homo sapiens) (UniProt Q96RI1); assay: qHTS assay for small molecule antagonists of farnesoid X receptor signaling (AID 588526); further: on the % scale 0 is the no-effect control and ±100 the full control effect
Outline: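 Antagonist mode: titrated compounds tested against chenodeoxycholic acid stimulation (normalized to 50 uM CDCA and DMSO) in GeneBLAzer HEK293T cells for 16 h. Beta-lactamase read by CCF4 fluorescence; IC50 from Hill fits.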

[14] = molecular target: Bile acid receptor (Homo sapiens) (UniProt Q96RI1); assay: qHTS assay for small molecule agonists of farnesoid X receptor signaling (AID 588527); conditions: HEK293T FXR-UAS-bla, beta-lactamase ratio, 16 h; stronger effect = higher value;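 further: 0% = vehicle basal and 100% = reference agonist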
Outline: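 Agonist-mode beta-lactamase reporter in GeneBLAzer FXR-UAS-bla HEK293T cells, titration up to 92 uM, 16 h exposure at 37 C, CCF4 fluorescence. Response scaled to DMSO (0%) and 100 uM chenodeoxycholic acid (100%), then Hill-fitted for EC50 and efficacy.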

[15] = molecular target: Peroxisome proliferator-activated receptor delta (Homo sapiens) (UniProt Q03181); assay: qHTS assay for small molecule agonists of peroxisome proliferator-activated receptor delta signaling (AID 588534);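 further: 0% = DMSO basal wells and 100% = positive control agonist at 10 µM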
Outline: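 Agonist-mode qHTS; reporter cells, 5 hrs 37 C pre-incubation; compound titration, 18 hrs 37 C; CCF4 dye, 2 hrs RT; fluorescence read. EC50/efficacy via Hill fit.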

[16] = qHTS assay for small molecule antagonists of peroxisome proliferator-activated receptor delta signaling (AID 588535; active means well fitted inhibition curve with a large enough effect in the signal ratio, with a control signal flat, not every such curve was filed as active; the % refers to the signal ratio;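 on max response: cells co-treated with a PPAR-delta agonist as stimulator during compound exposure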); conditions: HEK293T PPARd-UAS-bla, beta-lactamase FRET ratio, 18 h; 460 nm channel
Outline: (§1)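 Fluorescence from CCF4-loaded GeneBLAzer PPAR-delta-UAS-bla HEK293T cells (2 hrs RT loading) quantified reporter inhibition after an 18 hr, 37 C compound exposure across a titration.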

[17] = molecular target: Peroxisome proliferator-activated receptor delta (Homo sapiens) (UniProt Q03181); assay: as above
Outline: as §1

[18] = molecular target: Peroxisome proliferator-activated receptor gamma (Homo sapiens) (UniProt P37231); assay: qHTS assay for small molecule agonists of peroxisome proliferator-activated receptor gamma signaling (AID 588536; active means well fitted curve in the direction sought with a large enough effect in the signal ratio, with a control signal flat, not every such curve was filed as active; the % refers to the signal ratio;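 further: 0% = DMSO basal wells and 100% = rosiglitazone at 2 µM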)
Outline: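 This is an agonist-mode beta-lactamase reporter assay in HEK293 PPAR-gamma-UAS-bla cells with 1% charcoal/dextran FBS. Compound titrations ran 16 h at 37 C before CCF4 detection. EC50 and efficacy are Hill fits scaled to 2 uM rosiglitazone (100%) and DMSO basal.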

[19] = molecular target: Peroxisome proliferator-activated receptor gamma (Homo sapiens) (UniProt P37231); assay: qHTS assay for small molecule antagonists of peroxisome proliferator-activated receptor gamma signaling (AID 588537; active means well fitted inhibition curve with a large enough effect in the signal ratio, with a control signal flat, not every such curve was filed as active; the % refers to the signal ratio;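 further: reporter cells co-stimulated with 50 nM rosiglitazone agonist during compound treatment; % of control where 0% means no effect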)
Outline: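 Fluorescence at 460 and 530 nm (405 nm excitation) reported beta-lactamase cleavage of CCF4 after 2 h room-temperature loading. HEK293 reporter cells in 1% charcoal/dextran-treated FBS had received compound and rosiglitazone for 16 h.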

[20] = molecular target: Vitamin D3 receptor (Homo sapiens) (UniProt P11473); assay: qHTS assay for small molecule antagonists of vitamin D receptor signaling (AID 588541);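 further: receptor activated by calcitriol during compound treatment; on the % scale 0 is the no-effect control and ±100 the full control effect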
Outline: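 VDR-UAS-bla HEK293T cells in 2% charcoal-stripped FBS were stimulated with 1-alpha,25-dihydroxyvitamin D3 (3 nM final) plus compound for 16 h at 37 C. The beta-lactamase CCF4 readout was normalized to 50 nM agonist and DMSO, and Hill fits gave IC50.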

[21] = molecular target: Vitamin D3 receptor (Homo sapiens) (UniProt P11473); assay: qHTS assay for small molecule agonists of vitamin D receptor signaling (AID 588543);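 further: 0% = DMSO basal and 100% = reference agonist control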
Outline: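 Measured: β-lactamase reporter activity (CCF4, 405 nm excitation, 460/530 nm emission) in HEK293T VDR-UAS-bla cells after 16 h compound exposure at 37 °C. Normalization against 50 nM 1α,25-dihydroxyvitamin D3 and DMSO; Hill-fit EC50.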

[22] = molecular target: Thyroid hormone receptor beta (Homo sapiens) (UniProt P10828); assay: qHTS assay for small molecule agonists of thyroid hormone receptor beta signaling (AID 588545);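 further: 0% = DMSO only and 100% = 10 nM T3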
Outline: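 Efficacy and EC50 values derive from Hill fits of qHTS titration data, normalized to 10 nM T3 and DMSO-only wells. HEK 293 reporter cells were stimulated for 18 hrs at 37 C, with beta-lactamase activity measured by CCF4 fluorescence.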

[23] = qHTS assay for small molecule antagonists of retinoid X receptor alpha signaling (AID 588546; active means well fitted inhibition curve with a large enough effect in the signal ratio, with a control signal flat, not every such curve was filed as active; the % refers to the signal ratio); conditions: HEK293T RXRa-UAS-bla, beta-lactamase ratio, antagonist mode; measured here: W530 green channel, cytotoxicity proxy
Outline: (§2)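 Beta-lactamase reporter inhibition, read as CCF4 fluorescence ratio (ex 405, em 460/530 nm) after 2 h at RT. HEK293T UAS-bla cells, 2500/well, were stimulated with 9-cis-RA at 500 or 100 nM final alongside test compound for 18 h at 37 C.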

[24] = molecular target: Retinoic acid receptor RXR-alpha (Homo sapiens) (UniProt P19793); assay: as above; conditions: HEK293T RXRa-UAS-bla, beta-lactamase ratio, antagonist mode
Outline: as §2

[25] = molecular target: Thyroid hormone receptor beta (Homo sapiens) (UniProt P10828); assay: qHTS assay for small molecule antagonists of thyroid hormone receptor beta signaling (AID 588547; active means well fitted inhibition curve with a large enough effect in the signal ratio, with a control signal flat, not every such curve was filed as active; the % refers to the signal ratio); conditions: TR-UAS-bla HEK293, beta-lactamase ratio, antagonist mode, 18 h
Outline: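 TR-UAS-bla GripTite HEK293 cells in 2% charcoal/dextran FBS medium; compounds 0.59 nM to 92 uM with T3 at 0.4nM final, 18 h at 37 C. Beta-lactamase read by CCF4 fluorescence (460/530 nm); Hill fits gave IC50 and efficacy.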

[26] = qHTS assay for small molecule agonists of the antioxidant response element (ARE) signaling pathway (AID 651741; active means well fitted activation curve with a large enough effect in the signal ratio; the % refers to the signal ratio; further: potency means the concentration at half of the fitted maximal effect)
Outline: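 Stably integrated ARE-beta-lactamase reporter HepG2 cells; 16 h compound incubation, 37 C; LiveBLAzer FRET substrate 2 h at room temperature; fluorescence intensity.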

[27] = qHTS assay for small molecule activators of the p53 signaling pathway (AID 651743; active means well fitted activation curve with a large enough effect in the signal ratio, not every such curve was filed as active; the % refers to the signal ratio; further: % of control where 0% means no effect); conditions: HCT-116 p53RE-bla, beta-lactamase FRET ratio, 16 h; activation: stronger effect = higher value
Outline: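 Following 16 hours of compound exposure at 37 C, HCT-116 cells bearing the p53RE-bla reporter were loaded with LiveBLAzer B/G FRET substrate for 2 hours at room temperature and fluorescence intensity was recorded.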

[28] = qHTS assay for small molecule activators of the nuclear factor-kappa B (NF-kB) signaling pathway (AID 651749; active means well fitted activation curve with a large enough effect in the signal ratio; the % refers to the signal ratio; further: % of control where 0% means no effect); conditions: NF-kB-bla ME-180 cells, beta-lactamase FRET ratio, 16 h; activation: stronger effect = higher value
Outline: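 In this qHTS format, compounds acting as activators increase NF-kB-driven beta-lactamase in ME-180 cells, measured as disrupted FRET after 16 hr exposure at 37C and 5% CO2.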

[29] = qHTS assay for environmental chemicals that activate the Aryl hydrocarbon Receptor (AhR) signaling pathway (AID 651777; active means well fitted curve in the direction sought with a large enough effect; an effect the other way counts as inactive or inconclusive; further: % of control where 0% means no effect; nearly all actives have a fitted effect of over 15% in size); conditions: 1A2-DRE human hepatoma cells, luciferase, 24 h; activation: stronger effect = higher value
Outline: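 1A2-DRE human hepatoma reporter line; 1,200 cells/well; cmpd or DMSO 24 h, 37 C/5% CO2; One-Glo 30 min RT; luciferase lum.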

[30] = molecular target: Peroxisome proliferator-activated receptor alpha (Homo sapiens) (UniProt Q07869); assay: qHTS assay for small molecule agonists of the peroxisome proliferator-activated receptor alpha (PPARalpha) signaling pathway (AID 651778; active means well fitted curve in the direction sought with a large enough effect; an effect the other way counts as inactive or inconclusive; further: % of control where 0% means no effect); conditions: PathHunter PPARalpha complementation, chemiluminescence, 6 h; stronger effect = higher value
Outline: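 Enzyme-fragment complementation assay in which ligand-bound PPARalpha translocates and forms an active enzyme that generates chemiluminescence. Cells were plated overnight, exposed to compound for 6 hr at 37 C, and then given detection reagent for 60 min at room temperature.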

[31] = qHTS assay for small molecule agonists of the antioxidant response element (ARE) signaling pathway measured by Nrf2-dependant transcriptional activity - cell viability counter screen (AID 720653; active means well fitted curve in the direction sought with a large enough effect in the repeat runs; an effect the other way counts as inactive or inconclusive; further: on the % scale 0 is the no-effect control and ±100 the full control effect); conditions: ARE-bla HepG2 viability, CellTiter-Glo ATP luminescence, 16 h; stronger effect = lower value
Outline: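 ARE-bla HepG2 cells treated with compounds for 16 h at 37C; this counter screen measures viability as intracellular ATP by CellTiter-Glo luminescence after 30 min at room temperature.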

[32] = qHTS assay for cell viability of HEK293 cells (AID 743288; active means well fitted curve in the direction sought with a large enough effect; an effect the other way counts as inactive or inconclusive; further: on the % scale 0 is the no-effect control and ±100 the full control effect; nearly all actives have a fitted effect of over 50% in size); conditions: ATP luminescence (CellTiter-Glo), 18 h; max response: stronger effect = lower value
Outline: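 HEK293, 18 h, 37 C, ATP luminescence. Cells at 2,000/well were allowed at least 5 h to settle before dosing; CellTiter-Glo developed 30 min at RT.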

[33] = Primary qHTS to identify inhibitors of SARS-CoV-2 cell entry (AID 1645846); conditions: SARS-CoV-2 pseudovirus cell entry assay, luminescence; activity change, negative = inhibition: at 57.1 µM (top of the series) unless noted; further: nearly all actives have a fitted effect of over 45% in size
Outline: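 Using luciferase-reporting pseudoviruses carrying Wuhan-Hu-1 spike, the screen tracks entry into stably ACE2-expressing cells over 48 hr. Activity is expressed relative to spike particles versus particles lacking any fusion protein.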

Chain of Peroxisome proliferator-activated receptor delta (Homo sapiens) (Q03181 whole entry, looked up): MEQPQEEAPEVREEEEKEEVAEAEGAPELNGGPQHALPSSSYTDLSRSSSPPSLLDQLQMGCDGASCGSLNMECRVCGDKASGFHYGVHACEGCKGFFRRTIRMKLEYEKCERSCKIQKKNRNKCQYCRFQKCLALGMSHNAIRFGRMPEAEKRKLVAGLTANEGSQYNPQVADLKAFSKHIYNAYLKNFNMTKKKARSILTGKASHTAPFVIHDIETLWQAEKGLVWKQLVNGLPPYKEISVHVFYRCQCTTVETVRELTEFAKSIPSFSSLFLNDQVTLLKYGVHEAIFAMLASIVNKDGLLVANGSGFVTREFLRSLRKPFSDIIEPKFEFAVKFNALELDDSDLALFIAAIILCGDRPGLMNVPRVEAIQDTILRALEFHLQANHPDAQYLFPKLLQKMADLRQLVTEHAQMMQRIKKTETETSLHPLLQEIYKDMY
Chain of Androgen receptor (Homo sapiens) (P10275 whole entry, looked up): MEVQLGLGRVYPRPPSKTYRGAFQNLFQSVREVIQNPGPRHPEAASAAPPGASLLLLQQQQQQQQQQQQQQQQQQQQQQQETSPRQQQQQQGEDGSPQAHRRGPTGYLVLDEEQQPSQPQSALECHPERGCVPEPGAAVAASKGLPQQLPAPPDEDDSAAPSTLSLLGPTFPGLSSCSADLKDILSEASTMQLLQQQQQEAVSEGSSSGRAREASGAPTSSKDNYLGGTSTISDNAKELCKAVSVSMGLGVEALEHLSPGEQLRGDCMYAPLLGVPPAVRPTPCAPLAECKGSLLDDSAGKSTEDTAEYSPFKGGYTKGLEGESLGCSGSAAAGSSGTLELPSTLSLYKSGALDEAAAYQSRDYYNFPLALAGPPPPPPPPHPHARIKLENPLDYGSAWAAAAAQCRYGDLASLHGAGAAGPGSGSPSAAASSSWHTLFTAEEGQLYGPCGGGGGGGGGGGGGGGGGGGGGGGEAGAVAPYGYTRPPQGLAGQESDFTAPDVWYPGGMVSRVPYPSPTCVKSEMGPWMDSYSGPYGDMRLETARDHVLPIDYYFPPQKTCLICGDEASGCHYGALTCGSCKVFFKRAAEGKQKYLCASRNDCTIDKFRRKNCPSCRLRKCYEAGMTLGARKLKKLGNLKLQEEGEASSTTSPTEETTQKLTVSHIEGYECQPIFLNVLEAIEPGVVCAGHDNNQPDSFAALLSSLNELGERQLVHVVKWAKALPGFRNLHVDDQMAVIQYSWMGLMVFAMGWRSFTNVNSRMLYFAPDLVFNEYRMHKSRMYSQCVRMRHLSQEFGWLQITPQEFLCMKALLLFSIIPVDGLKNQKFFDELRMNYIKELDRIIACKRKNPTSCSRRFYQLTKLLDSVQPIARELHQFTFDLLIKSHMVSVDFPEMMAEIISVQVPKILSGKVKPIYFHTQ
Chain of Peroxisome proliferator-activated receptor gamma (Homo sapiens) (P37231 whole entry, looked up): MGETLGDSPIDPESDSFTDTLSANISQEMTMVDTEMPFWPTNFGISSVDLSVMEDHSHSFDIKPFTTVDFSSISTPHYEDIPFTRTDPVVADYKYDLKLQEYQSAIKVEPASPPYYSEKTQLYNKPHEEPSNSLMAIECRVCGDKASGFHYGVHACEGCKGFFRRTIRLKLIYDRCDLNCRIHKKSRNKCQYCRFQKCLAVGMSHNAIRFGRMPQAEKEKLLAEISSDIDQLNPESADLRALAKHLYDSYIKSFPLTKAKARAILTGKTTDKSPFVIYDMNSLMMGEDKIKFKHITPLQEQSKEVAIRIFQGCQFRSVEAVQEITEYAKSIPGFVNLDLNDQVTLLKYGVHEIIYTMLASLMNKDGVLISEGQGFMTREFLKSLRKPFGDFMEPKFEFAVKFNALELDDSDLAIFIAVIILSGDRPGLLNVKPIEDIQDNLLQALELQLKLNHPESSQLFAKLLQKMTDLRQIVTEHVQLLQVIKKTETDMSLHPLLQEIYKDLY
Chain of Thyroid hormone receptor beta (Homo sapiens) (P10828 whole entry, looked up): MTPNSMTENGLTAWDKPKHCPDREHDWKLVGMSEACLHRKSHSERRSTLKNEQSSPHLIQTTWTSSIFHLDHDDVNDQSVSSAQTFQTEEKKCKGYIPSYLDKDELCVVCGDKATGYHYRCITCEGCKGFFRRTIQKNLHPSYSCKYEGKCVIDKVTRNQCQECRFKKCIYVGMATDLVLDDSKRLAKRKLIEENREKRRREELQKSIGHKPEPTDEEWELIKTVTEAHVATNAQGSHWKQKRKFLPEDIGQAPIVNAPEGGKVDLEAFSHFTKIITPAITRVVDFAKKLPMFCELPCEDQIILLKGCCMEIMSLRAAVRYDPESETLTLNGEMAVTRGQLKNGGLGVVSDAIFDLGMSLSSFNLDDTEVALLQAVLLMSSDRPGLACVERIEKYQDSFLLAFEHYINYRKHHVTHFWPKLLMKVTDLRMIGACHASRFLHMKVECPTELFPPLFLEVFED
Chain of Bile acid receptor (Homo sapiens) (Q96RI1 whole entry, looked up): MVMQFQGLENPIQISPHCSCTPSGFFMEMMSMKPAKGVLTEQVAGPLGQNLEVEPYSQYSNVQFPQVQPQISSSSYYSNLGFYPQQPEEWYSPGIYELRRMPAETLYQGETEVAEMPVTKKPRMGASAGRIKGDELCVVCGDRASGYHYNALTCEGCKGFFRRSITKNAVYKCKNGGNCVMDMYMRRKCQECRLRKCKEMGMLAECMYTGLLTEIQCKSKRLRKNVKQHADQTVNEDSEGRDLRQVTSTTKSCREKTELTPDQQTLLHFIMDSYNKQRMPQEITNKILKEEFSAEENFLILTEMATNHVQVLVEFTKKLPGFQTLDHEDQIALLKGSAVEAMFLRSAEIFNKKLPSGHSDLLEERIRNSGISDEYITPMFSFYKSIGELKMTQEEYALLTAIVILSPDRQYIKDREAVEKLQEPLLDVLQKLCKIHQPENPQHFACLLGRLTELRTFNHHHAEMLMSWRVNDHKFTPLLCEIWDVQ
Chain of Vitamin D3 receptor (Homo sapiens) (P11473 whole entry, looked up): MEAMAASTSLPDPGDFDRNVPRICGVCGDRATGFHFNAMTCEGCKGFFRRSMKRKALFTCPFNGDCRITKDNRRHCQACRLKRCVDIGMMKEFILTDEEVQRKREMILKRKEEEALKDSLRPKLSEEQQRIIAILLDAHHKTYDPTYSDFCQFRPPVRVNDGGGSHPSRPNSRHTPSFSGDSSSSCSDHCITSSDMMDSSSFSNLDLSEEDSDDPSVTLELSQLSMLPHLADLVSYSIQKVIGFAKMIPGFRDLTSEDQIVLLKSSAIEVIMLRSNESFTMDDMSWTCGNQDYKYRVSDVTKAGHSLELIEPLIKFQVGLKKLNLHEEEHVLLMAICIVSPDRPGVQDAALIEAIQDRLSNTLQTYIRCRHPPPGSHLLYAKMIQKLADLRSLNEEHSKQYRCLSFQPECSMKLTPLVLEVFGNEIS
Chain of Peroxisome proliferator-activated receptor alpha (Homo sapiens) (Q07869 whole entry, looked up, the tested form may be a part): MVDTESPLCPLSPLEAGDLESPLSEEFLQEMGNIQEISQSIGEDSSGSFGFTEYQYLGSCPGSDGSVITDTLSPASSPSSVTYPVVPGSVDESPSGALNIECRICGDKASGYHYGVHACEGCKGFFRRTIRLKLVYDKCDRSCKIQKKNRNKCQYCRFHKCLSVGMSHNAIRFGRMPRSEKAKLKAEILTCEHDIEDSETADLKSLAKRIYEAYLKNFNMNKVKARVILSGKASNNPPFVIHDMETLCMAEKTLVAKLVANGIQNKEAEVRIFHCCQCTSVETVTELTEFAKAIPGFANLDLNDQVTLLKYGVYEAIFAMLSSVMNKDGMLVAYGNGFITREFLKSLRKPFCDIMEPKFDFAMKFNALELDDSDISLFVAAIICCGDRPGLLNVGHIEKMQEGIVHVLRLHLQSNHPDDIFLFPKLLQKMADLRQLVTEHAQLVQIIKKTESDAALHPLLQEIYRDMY
Chain of Retinoic acid receptor RXR-alpha (Homo sapiens) (P19793 whole entry, looked up): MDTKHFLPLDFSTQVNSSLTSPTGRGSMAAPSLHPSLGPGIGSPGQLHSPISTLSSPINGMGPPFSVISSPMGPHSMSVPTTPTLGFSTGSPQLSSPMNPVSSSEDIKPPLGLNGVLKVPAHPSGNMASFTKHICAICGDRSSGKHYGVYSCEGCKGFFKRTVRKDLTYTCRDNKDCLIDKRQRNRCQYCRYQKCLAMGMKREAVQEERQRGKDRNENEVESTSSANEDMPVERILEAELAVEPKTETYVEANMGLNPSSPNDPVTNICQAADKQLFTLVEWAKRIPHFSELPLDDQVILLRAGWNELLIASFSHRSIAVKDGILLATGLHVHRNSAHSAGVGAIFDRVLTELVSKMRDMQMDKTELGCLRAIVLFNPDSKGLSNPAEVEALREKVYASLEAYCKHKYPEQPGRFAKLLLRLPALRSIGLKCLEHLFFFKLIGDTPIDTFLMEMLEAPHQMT
Chain of Glutathione peroxidase 1 (Homo sapiens) (P07203 whole entry, looked up): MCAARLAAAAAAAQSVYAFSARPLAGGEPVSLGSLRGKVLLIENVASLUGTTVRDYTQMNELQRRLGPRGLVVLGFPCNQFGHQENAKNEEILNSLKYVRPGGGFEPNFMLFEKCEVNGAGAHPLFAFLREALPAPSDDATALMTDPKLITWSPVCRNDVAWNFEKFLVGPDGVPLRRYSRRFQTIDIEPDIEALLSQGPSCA
Chain of Alpha-galactosidase (Coffea arabica) (Q42656 whole entry, looked up): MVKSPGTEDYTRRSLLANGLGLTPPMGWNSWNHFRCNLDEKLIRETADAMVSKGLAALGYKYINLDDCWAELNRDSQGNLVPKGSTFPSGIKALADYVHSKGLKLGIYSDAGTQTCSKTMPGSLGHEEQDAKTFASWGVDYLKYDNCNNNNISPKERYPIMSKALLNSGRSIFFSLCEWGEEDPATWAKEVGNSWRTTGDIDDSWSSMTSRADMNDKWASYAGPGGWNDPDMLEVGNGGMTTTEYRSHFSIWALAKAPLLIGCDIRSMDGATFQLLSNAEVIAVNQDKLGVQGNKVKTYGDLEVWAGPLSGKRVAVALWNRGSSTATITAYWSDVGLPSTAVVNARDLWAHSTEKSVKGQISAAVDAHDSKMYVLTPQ

CN(C)CCC=C1c2ccccc2C(C)(C)c2ccccc21
active: Potency [4] 10 µM
inactive: Potency [1] | Potency [2] | Potency [3] | Potency [5]

C#C[C@]1(O)CC[C@H]2[C@@H]3CCC4=CC(=O)CC[C@@H]4[C@H]3C(=C)C[C@@]21CC
inactive: Potency [1] | Potency [7] | Potency [2] | Potency [5]
active: Potency [6] 7.43 µM

c1ccc(CCNCc2ccccc2)cc1
inactive: Potency [1] | Potency [7] | Potency [2] | Potency [5] | Potency [8]

CC[N+](C)(C)Cc1ccccc1Br
inactive: outcome [9] | Potency [10] | Potency [1] | Potency [7]

CC(COc1ccc(Oc2ccccc2)cc1)Oc1ccccn1 (centres undefined)
-5.43%: activity change, negative = inhibition [33]
active: Potency [26] 48.6 µM and 27.3 µM
-19.9% and -8.14%: max response [23]
11.7% and -13.8%: max response [16]
inactive: activation [11] -2.33% | outcome [13] | activation [14] 0.631% and 1.01% | outcome [15] | Potency [17] | outcome [18] | Potency [19] | outcome [20] | outcome [21] | outcome [22] | max response [24] -8.09% and -10.1% | activity change % (negative = inhibition) [25] 4.1% and -8.02% | activation [27] -3.04% and -2.31% | activation [28] -1.12% and 0.467% | activation [29] 13% | max response [30] -1.27% and -0.944% | max response [31] 2.4% and -4.17% | max response [32] -1.69% and -16.3% | Potency [1] | Potency [7] | Potency [2] | Potency [8]
inactive and 39.8 µM (active): Potency [12]

O=c1ccc2ccc(OCCCCN3CCN(c4cccc5sccc45)CC3)cc2[nH]1
inactive: Potency [1] | Potency [2] | Potency [3]
